# USP1 inh – USP1/UAF1 (human) deubiquitinase inhibition | recombinant USP1/UAF1, Ub-Rhodamine cleavage fluorescence | O94782 | 0.23% of 390,000 active | Potency, µM (titrated, usually from 57.1 µM), most hits filed as inhibitors | AID 743255; note: nearly all actives have a fitted effect of over 60% in size
#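 In this screen, compounds sit with the deubiquitinase complex (1nM) for 15 min at room temperature before Ub-Rho is added at 150nM final. Fluorescence rise is then followed for 6 reads every 60 seconds.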
# FBPA coupling cs – inhibits coupling enzyme system, counter-screen for aldolase hits; coupling enzyme system counterscreen, AmpLite Red fluorescence; activity change, negative = inhibition, % at 58.2 µM, hits read low; 0.67% of 290,000 active; AID 2472; in the data active = activity change below about -30%
#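 First, compound is pin-transferred into glyceraldehyde-3-phosphate coupling-enzyme reagent at 57.5 uM final and held 10 min at RT. Next, substrate, coupling system and AmpLite Red are added. After 20 min RT, fluorescence (525/598 nm) is read.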
# Tau ThT inhib – inhibitors of human tau fibril formation, thioflavin T binding. P10636. recombinant tau K18 P301L, heparin-induced fibrillization, ThT fluorescence. Potency, µM (top dose mostly 57.4 µM), actives largely listed as inhibitors. 2.1% of 270,000 active. AID 1460; note: nearly all actives have a fitted effect of over 55% in size
# Target sequence (P10636 561-689 P618L limits assumed): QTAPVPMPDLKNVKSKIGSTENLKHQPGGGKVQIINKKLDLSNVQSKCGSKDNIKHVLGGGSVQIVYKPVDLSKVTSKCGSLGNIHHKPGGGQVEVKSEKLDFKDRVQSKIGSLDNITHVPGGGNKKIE
#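 Fibril formation assay: tau K18 P301L at 15 uM with trace Alexa 594 label, heparin inducer 20 uM, pH 7 sodium acetate buffer, 37 C for 6 hr; endpoint ThT signal.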
# Tau fibril FP – blocks human tau fibril formation measured by polarization | P10636 | K18 P301L tau heparin fibrillization, Alexa594 FP, 6 h | Potency, µM (series often up to 57.7 µM), actives largely listed as inhibitors | 0.39% of 280,000 active | AID 1468; note: nearly all actives have a fitted effect of over 55% in size
#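 Heparin (20 uM) drove fibril formation of recombinant tau K18 P301L, 15 uM unlabeled with 0.24 uM Alexa 594 label, for 6 hr at 37 C in 100 mM sodium acetate pH 7. Fluorescence polarization (555/632 nm) read 1 hr after 30 uM ThT.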
# Tau fluor cs – counter-screen for tau fibril formation inhibitors; tau K18 P301L (four-repeat tau fragment) Alexa594 fluorescence, heparin fibrillization; Potency, µM (series often up to 57.7 µM); 0.93% of 280,000 active; AID 1463; note: nearly all actives have a fitted effect of over 55% in size
#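 Human K18 P301L tau (15 uM unlabeled plus 0.24 uM Alexa 594-labeled, final) in 100 mM sodium acetate pH 7 was mixed with compound and 20 uM heparin and incubated 6 hr at 37 C.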
# Numbers stand for hits; 0 = inactive; ? = inconclusive; - = no result given; [ ] = dose if it differs, or a comment. The list is not random: actives were taken first. Their share in the collection is about 2.3%. Unless noted, calls come from the whole dose curve; as a rule, active = well fitted curve in the direction sought with a large enough effect; inconclusive = small, poorly fitted or top-dose-only effect, or another doubt; inactive = no such curve, though single readings can be large; an effect the other way counts as inactive or inconclusive.
SMILES,USP1 inh,FBPA coupling cs,Tau ThT inhib,Tau fibril FP,Tau fluor cs
COc1ccc(/C=C\c2onc(C)c2S(=O)(=O)N2CCC(C(=O)Nc3cccc(C)c3C)CC2)cc1,0,-,0,?,0
CC1=NN(c2nc(-c3ccc(C)cc3)cs2)C(=O)C1N=Nc1cccc(C)c1 (centres undefined),0,0,2µM,?,0
O=C1C=C(c2ccc(F)c(Cl)c2)C[C@@H](c2ccc(F)cc2)C1,0,-,-,-,-
COc1ccc(-c2csc(Nc3ccccc3)n2)cc1,0,0,?,0,28µM[quencher]
CN(C)c1ccc(/C=N\NC(=O)c2cccc3cc[nH]c23)cc1,0,0,10µM,0,?
CCN(CC)c1ccc(NC(=O)c2sc3nc(-c4ccccc4)cn3c2C)cc1,0,-,2.2µM,0,?
COc1ccc(N2CCN(C(CNC(=O)COc3ccccc3)c3ccco3)CC2)cc1 (centres undefined),0,-,-,-,-
Cc1ccc(-c2[nH]c3ccccc3c2SCCNC(=O)c2ccc(S(=O)(=O)N3CCOCC3)cc2)cc1,0,0,0,0,3.5µM[quencher]
Cc1nc(Nc2ccc(Cl)c(Cl)c2)sc1C(=O)Nc1ccccc1,0,0,?,0,11.2µM[quencher]
O=C1Nc2ccc(F)cc2C12Nc1ccccc1-c1nnc(SCc3ccccc3Cl)nc1O2 (centres undefined),0,0,28µM,?,?
CCOCCCn1c(SCC(=O)Nc2ccc(NC(C)=O)cc2)nc2ccccc2c1=O,0,0,-,-,-
O=C(O)CCNc1cc(N2CCN(C(=O)c3ccco3)CC2)c2noc3c2c1C(=O)c1ccccc1-3,14.1µM,0,-,-,-
O=C(CSc1nnc2c3ccccc3c3ccccc3c2n1)Nc1ccccc1F,0,-40.2,?,?,?
Oc1ccc(C=Nc2ccc3ncccc3c2)c(O)c1,-,-52,6.3µM,?,?
COc1cc(C/C=C/c2ccccc2)c(OC)cc1O,-,-51,?,?,0
C1CCC(NC(=NC2C3CC4CC(C3)CC2C4)N2CCOCC2)CC1 (centres undefined),-,-,0,0,0
CCOC(=O)c1c(C(F)(F)C(F)(F)C(F)(F)C(F)(F)F)n[nH]c1C,0,0,0,14µM,0
Cc1ccc(OCC(=O)c2cc(C)c(C)cc2C)c([N+](=O)[O-])n1,0,0,15.8µM,?,?
O=C(N/N=C/c1ccc(-c2ccc([N+](=O)[O-])cc2)o1)c1cccnc1,0,0,?,0,0
CCOC(=O)C1=C(COC(=O)CNS(=O)(=O)c2c(F)cc(F)cc2Br)NC(=O)NC1C (centres undefined),0,-,-,-,-
O=C(/C=C/c1cccc(F)c1)Nc1cc(S(=O)(=O)N2CCOCC2)ccc1Cl,0,-,-,-,-
COc1cnc(-c2ccccn2)[nH]c1=O,0,-64,0,0,0
COc1ccc(C(C(=O)NC(C)(C)C)N(C(=O)CCC(=O)Nc2cc(C)on2)c2ccccc2F)cc1 (centres undefined),0,0,-,-,-
CCC12CN3CC(CC)(CN(C1)C3c1c(O)ccc3ccccc13)C2=O (centres undefined),0,-36,?,0,0
COc1ccc(C)cc1NC(=O)CN1C(=O)COc2ccc(S(=O)(=O)NC3CCCC3)cc21,0,-,0,0,0
SMILES,USP1 inh,FBPA coupling cs,Tau ThT inhib,Tau fibril FP,Tau fluor cs
C=CCN1C(=O)/C(=C/c2ccc(O)c(OC)c2)S/C1=N/c1nccs1,?,0,?,0,28.2µM[quencher]
O=C1CC(=O)N(Cc2cccs2)C(=O)N1,0,0,20µM,?,0
Cc1cc(C)c2c(=O)n(CC(=O)N3CCC(Cc4ccccc4)CC3)sc2n1,-,0,12.6µM,11.2µM,0
CCCc1ccc(Oc2c(-c3ccc(O)c(C)c3O)n[nH]c2C)cc1,0,0,28µM,?,13µM[quencher]
CN1/C(=C/C2CC(=O)N(c3ccc([N+](=O)[O-])cc3)C2=O)C(C)(C)c2ccccc21 (centres undefined),0,0,14µM,0,?
C=CCn1c(C)cc(C(=O)COC(=O)c2ccc3c(c2)NC(=O)CS3)c1C,0,0,?,?,0
O=C(O)C(c1ccccc1)N1C(=O)/C(=C/c2cccs2)SC1=S (centres undefined),0,0,?,0,0
O=C(Nc1cccc(Cl)c1)OCC#CCCl,-,-38,-,-,-
Nc1ncnc2c1ncn2[C@H]1O[C@@H](CSCC[C@@H](N)C(=O)O)[C@H](O)[C@@H]1O,-,-,?,0,0
Cn1c(N2CCOCC2)cc(=O)n(C)c1=O,0,0,0,0,0
COC(=O)c1ccc(NS(=O)(=O)c2ccc3[nH]c4c(c3c2)CCCC4)cc1,0,-,0,0,10µM[quencher]
COc1ccc2c(c1)C(=NO)c1cc(OC)ccc1-2,0,0,0.708µM,0,?
COc1cccc(NC2C=CS(=O)(=O)C2)c1 (centres undefined),0,0,0,0,0
Nc1cc(-c2ccc(OC(F)(F)F)cc2)nn1-c1ccc(Cl)c(Cl)c1,0,0,20µM,?,13µM[quencher]
COc1cc(/C=N/N2C(C)CCCC2C)cc(Br)c1O (centres undefined),0,0,0,0,0
Cc1ccc(-n2ncc(C(=O)N3CCN(c4cccc(C)c4)C(C)C3)c2C2CCN(C(=O)OC(C)(C)C)CC2)cc1 (centres undefined),0,-,0,0,0
CCCc1cc(=O)oc2cc(OCC(=O)N3CCC(C(N)=O)CC3)ccc12,0,0,-,-,-
COc1cccc(Oc2cn[nH]c2-c2ccc(OCC(=O)NN)cc2O)c1,0,0,-,-,-
Cc1ccc(NC(=O)COC(=O)c2ccc3ncsc3c2)c(C)c1,0,-,-,-,-
c1ccc(OCCSc2nc3ccccc3[nH]2)cc1,0,0,0,0,0
COc1ccc(-c2ccc(=O)n(CC(=O)Nc3ccc(C)cc3C)n2)cc1,0,-,0,0,0
O=c1c2cc(N3CCOCC3)ccc2[nH]c(=S)n1Cc1ccccn1,0,-41,?,?,0
Cc1ccc(C(=O)OCC(=O)c2c[nH]c3ccccc23)cc1,0,0,0,0,0
c1csc(-c2cn3ccc4ccccc4c3n2)c1,?,0,10µM,0,0
COC(=O)c1ccccc1NC(=O)Cn1c(=O)n(CCC(=O)NCc2ccc3c(c2)OCO3)c(=O)c2ccccc21,0,-,0,0,0
SMILES,USP1 inh,FBPA coupling cs,Tau ThT inhib,Tau fibril FP,Tau fluor cs
O=C(NC1(O)C(=O)c2ccccc2C1=O)c1c(Cl)cccc1Cl,28.2µM,0,-,?,0
CCN1C/C(=C/c2ccc(N3CCOCC3)cc2)C(=O)/C(=C/c2ccc(N3CCOCC3)cc2)C1,?,0,0.63µM,0,0
Cn1c(C(C#N)C2=C(Cl)C(=O)N(c3ccccc3)C2=O)nc2ccccc21 (centres undefined),-,0,12.6µM,?,15.8µM[quencher]
COc1cccc(C(=O)Nc2ccc3nc(N4CCN(c5ncccn5)CC4)cc(C)c3c2)c1OC,-,0,8.9µM,0,0
COc1ccc(SCCN2CC[C@@H](C(C)(C)C)CCC2=O)cc1,0,-,-,-,-
CCNc1cc(N2CCN(C3CCCCC3)CC2)c2noc3c2c1C(=O)c1ccccc1-3,?,-,?,0,0
S=C(NC1CCCCC1)N1CCN(c2ncccn2)CC1,0,0,0,0,0
COc1ccc(OC)c([C@@H]2Nc3ccc(C(=O)O)cc3[C@@H]3C=CC[C@@H]32)c1,?,-,?,0,0
COc1cc([N+](=O)[O-])cc(/C=N/NC(=O)c2cc(-c3ccccc3)nc3ccccc23)c1O,?,0,15.8µM,0,?
